Data from PubChem BioAssay (NCI).
This is part of a sample that, as a whole, favours compounds with a hit. Of some 83,000 tested, about 20% had one in any assay.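 Testing used 96-well plates and a 48-hour single-concentration exposure. Example: -40 means 40% of the starting cells died.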 Values without a mark were called inactive. Activity calls are given as the source filed them. Rule for the calls: active = growth percent below 10; inactive = the rest.

Tests used:
Test in all cases: NCI-60 one-dose screen, 48 h (100 = growth as untreated, 0 = no growth, -100 = all killed)
Details in all cases: 10 µM unless noted
NCI-H23 lung = test system: NCI-H23 lung
NCI-H322M lung = test system: NCI-H322M lung
HOP-62 NSCLC = test system: HOP-62 NSCLC
NCI-H460 lung = test system: NCI-H460 lung
HOP-92 NSCLC = test system: HOP-92 NSCLC
NCI-H522 lung = test system: NCI-H522 lung
A549/ATCC NSCLC = test system: A549/ATCC NSCLC
786-0 renal = test system: 786-0 renal
DU-145 prostate = test system: DU-145 prostate
K-562 leukemia = test system: K-562 leukemia
MALME-3M melanoma = test system: MALME-3M melanoma
MDA-MB-231 breast = test system: MDA-MB-231 breast
RXF 393 renal = test system: RXF 393 renal
SF-268 CNS = test system: SF-268 CNS
SF-295 CNS = test system: SF-295 CNS
SF-539 CNS = test system: SF-539 CNS
UACC-257 melanoma = test system: UACC-257 melanoma
M14 melanoma = test system: M14 melanoma
HCT-15 colon = test system: HCT-15 colon
COLO 205 colon = test system: COLO 205 colon

| Structure (SMILES) | growth (NCI-H23 lung) | growth (NCI-H322M lung) | growth (HOP-62 NSCLC) | growth (NCI-H460 lung) | growth (HOP-92 NSCLC) | growth (NCI-H522 lung) | growth (A549/ATCC NSCLC) | growth (786-0 renal) | growth (DU-145 prostate) | growth (K-562 leukemia) | growth (MALME-3M melanoma) | growth (MDA-MB-231 breast) | growth (RXF 393 renal) | growth (SF-268 CNS) | growth (SF-295 CNS) | growth (SF-539 CNS) | growth (UACC-257 melanoma) | growth (M14 melanoma) | growth (HCT-15 colon) | growth (COLO 205 colon) |
| --- | --- | --- | --- | --- | --- | --- | --- | --- | --- | --- | --- | --- | --- | --- | --- | --- | --- | --- | --- | --- |
| O=c1c2cc(F)ccc2sc2c(NCCN3CCCC3)nc3ccccc3c12 | 77.1% | 69% | 67.6% | 12.3% | 27.5% | 63.8% | 53.7% | 55.6% | 45.8% | -43.2% (active) | 83% | 30.8% | 38.3% | 47% | 85.6% | 61.8% | 92% | 15.1% | 27.6% |  |
| COc1cc(C2CC(c3ccc(Nc4nc(NCCO)nc(N5CCOCC5)n4)cc3)=NN2c2cc(Cl)cc(Cl)c2)cc(OC)c1OC (stereo not drawn) | 56.7% | 72.6% | 67.2% | 22.2% | 32.7% | 66% | 36.6% | 12.5% | 67.5% | 21.9% | 77.6% | 49.2% | 5.08% (active) | 49.4% | 50.1% | 41.4% | 80.2% | 64.9% | 31.5% |  |
| COC(=O)c1c2c(c(C)[n+]([O-])c1C)C(=O)C=C(NCc1ccc(F)c(F)c1)C2=O | -76% (active) | -15.7% (active) | -11.8% (active) | -26.3% (active) | -37.9% (active) | -53.1% (active) | -24.4% (active) | -3.8% (active) | -99.6% (active) | 1.15% (active) | -100% (active) | -31.2% (active) | -51% (active) | -12.2% (active) | -99% (active) | -95.7% (active) | -83% (active) | -88.2% (active) | -83.3% (active) |  |
| Cn1c(/C=C(\C#N)c2cccc(C(F)(F)F)c2)nc2c(N3CCOCC3)nc(Cl)nc21 | 16% | 63.1% | 34.1% | 26.7% | -77.4% (active) | -56% (active) | 33.6% | -74.2% (active) | -80.3% (active) | -12.2% (active) | -21.8% (active) | -70.1% (active) | -92.2% (active) | -50.8% (active) | 85.1% | -79.9% (active) | -64.5% (active) | -77.3% (active) | -37.3% (active) |  |
| Cc1cccc2c(=O)c3c(sc12)c(NCCN)nc1ccccc13 | -13.2% (active) | -38.3% (active) | -64.6% (active) | -75.3% (active) | 27.7% | -56.3% (active) | -75.2% (active) | -37.4% (active) | -87.9% (active) | -45.2% (active) | -74.2% (active) | -75.6% (active) | 34.1% | 6.22% (active) | -75.3% (active) | -85.7% (active) | -17.6% (active) | -75.7% (active) | -79.9% (active) |  |
| O=c1oc2ccc(Br)cc2c(=O)n1-c1ccc(Br)cc1F | -38.4% (active) | 2.56% (active) | -4.63% (active) | 1.55% (active) | -13.7% (active) | 6.36% (active) | 13% | 1.72% (active) | 13.8% | 8.3% (active) | -28.4% (active) | -27.2% (active) | -11.5% (active) | 12% | -73.6% (active) | -3.2% (active) | -15.1% (active) | -12.4% (active) | 2.53% (active) |  |
| O=C(NCc1ccccc1)C1CN(c2ccc(Cl)cc2)N(c2ccc(Cl)cc2)C1=O (stereo not drawn) | 94% | 95.8% | 74.6% | 85.6% | 86.5% | 65.6% | 69.6% | 99.3% | 97.5% | 35.1% | 73.8% | 91.3% | 81.1% | 82.4% | 76.3% | 93.4% | 79.4% | 74.9% | 59.5% |  |
| Cc1ccc(C2CC(c3ccc(Nc4nc(NCCO)nc(Nc5ccc(Cl)cc5)n4)cc3)=NN2c2cc(Cl)cc(Cl)c2)cc1 (stereo not drawn) | 92.5% | 85% | 82.8% | 98.9% | 101% | 104% | 94.2% | 102% | 112% | 99.9% | 102% | 91.3% | 88.6% | 79.7% | 100% | 92.4% | 101% | 121% | 99.3% |  |
| COc1cc(/C=C2\CN(C)C/C(=C\c3cc(CN4CCCCC4)c(O)c(OC)c3)C2=O)cc(CN2CCCCC2)c1O | 34.2% | 43.1% | 65% | 0.801% (active) | 51% | 39.8% | 45.7% | 50.1% | 1.15% (active) | 10.2% | 84.6% | 7.14% (active) | 29.7% | 41% | 91.7% | 48.6% | 76.9% | 70.3% | 18.6% |  |
| COc1cc2nc(NC3CCC3)nc(NC3CCN(C(C)C)CC3)c2cc1OC | 92.2% | 89.2% | 81.5% | 58.3% | 26% | 30.7% | 4.73% (active) | 68% | 57.1% | 0.162% (active) | -4.44% (active) | -2.38% (active) | -16.9% (active) | 77.9% | 96.6% | 5.1% (active) | -59.9% (active) | -65.8% (active) | 67.7% |  |
| Cc1cccc2c(=O)c3c(sc12)c(NCCCNCCO)nc1ccccc13 | 55% | 63.3% | 41.6% | 19.3% | 29.4% | 58.6% | 39.4% | 52.8% | 35% | -51.3% (active) | 26.9% | -1.61% (active) | 43.3% | 52.1% | 74.7% | 59.4% | 91.6% | 35.1% | 0.41% (active) |  |
| NCCCNc1nc2ccccc2c2c(=O)c3cc(F)ccc3sc12 | 70% | 41.9% | 32.8% | -74.7% (active) | 8.11% (active) | -42.7% (active) | -29.3% (active) | 1.83% (active) | -22.8% (active) | -50.4% (active) | 76.7% | -53.1% (active) | 41.9% | 34.3% | 85.9% | 55.2% | 68.1% | -55.5% (active) | -49.3% (active) |  |
| C=C1C(=O)O[C@H]2[C@H]1CC/C(COC(=O)/C=C\C(=O)O)=C\CC[C@@]1(C)O[C@@H]21 | 98.9% | 105% | 99.2% | 107% | 108% | 97.5% | 105% | 109% | 112% | 109% | 99.8% | 103% | 111% | 100% | 96.7% | 93.2% | 99.8% | 110% | 105% |  |
| O=C(NCc1ccco1)C1CN(c2ccc(Cl)cc2)N(c2ccc(Cl)cc2)C1=O (stereo not drawn) | 59.5% | 68.2% | 48.6% | 14.4% | 78.1% | 39.3% | 40.1% | 37.6% | 70.1% | 17.9% | 37.2% | 59.1% | 58.2% | 50.9% | 30.1% | 49.4% | 69.1% | 32.1% | 28.4% |  |
| Cc1nc(Nc2cn[nH]c2C(=O)Nc2ccc(CN3CCN(C)CC3)cc2)c2ccsc2n1 | 95.5% |  | 107% | 109% | 90.6% | 72% | 66.9% | 65.1% | 102% | 72.2% | 132% | 82.4% | 61.7% | 88.2% | 118% | 78.4% | 98.3% | 98.9% | 81% | 94.1% |
| O=S(=O)(Nc1ncccn1)c1ccc(NC2Nc3nc4ccccc4nc3S2)cc1 (stereo not drawn) | 97% |  | 99.6% | 103% | 105% | 94.5% | 95.8% | 100% | 105% | 98.2% | 96.1% | 99.3% | 109% | 97.9% | 99.5% | 95.5% | 94% | 95.5% | 96.9% |  |
